Records with an inconclusive call do not appear. The source made the active and inactive calls. The call rests on the fitted dose curve; in most records, active means well fitted inhibition curve with a large enough effect; inconclusive means small, poorly fitted or top-dose-only effect; inactive means no such curve, though single readings can be large or run the other way.
Assay: Confirmatory qHTS for Identification of Small Molecule Inhibitors of Huntingtin Promoter Activity; further: nearly all actives have a fitted effect of over 65% in size;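 on activity change, negative = inhibition: 0% = vehicle control and -100% = zero luminescence signal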
Details: HEK293 HTT promoter firefly luciferase reporter, 24 h; series mostly up to 57.5 µM; activity change, negative = inhibition: at the top concentration
Procedure, shortened: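 Plated reporter HEK293 cells (24 h) received library compounds at up to 57.5 uM final or 50 uM PTC124, incubated 24 h at 37C; firefly luciferase luminescence was then recorded with Dual-Glo reagent.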
Potency means the concentration at half of the fitted maximal effect.

SMILES | activity change, negative = inhibition | Potency
COc1ccc2nc(N3CCN(C(=O)CS(=O)(=O)c4ccc(C)cc4)CC3)sc2c1 | -14.3% (inactive) | –
Cc1ccc(C2=CC(c3ccc(Cl)cc3)n3nc(-c4ccc(C)cc4)nc3N2)cc1 (stereo not given) | -24.2% (inactive) | –
COc1cc(OC)c(OC)cc1/C=C/c1nc2cc3ccccc3cc2c(=O)n1-c1ccc(F)c(Cl)c1 | -22.1% (inactive) | –
O=C(NCc1cccnc1)C(=O)NCC(c1cccnc1)N1CCN(c2ccccc2F)CC1 (stereo not given) | -17.6% (inactive) | –
COc1ccc(N2CCN(C(=O)c3ccc4c(=O)n(CCc5ccc(OC)c(OC)c5)c(=O)[nH]c4c3)CC2)cc1 | – | 12 µM (active)
C1=CCOCc2cc(ccc2OCCN2CCCC2)Nc2nccc(n2)-c2cccc(c2)OCC1 | – | 9.53 µM (active)
COc1cccc(N2CCN(C(=O)c3cccc(-n4c(C)nc5cccnc54)c3)CC2)c1 | – | 23.9 µM (active)
CCCCOC(=O)c1ccc(NC(=O)c2sc3nc(C)cc(C)c3c2N)cc1 | – | 12 µM (active)
Cn1cnc(=N)c2[nH]cnc21 | 4.3% (inactive) | –
CCOc1ccccc1C(=O)Nc1nc2c(s1)CC(C)CC2 (stereo not given) | 64.2% (inactive) | –
NC(=O)Nc1cc(-c2ccc(CN3CCOCC3)cc2)sc1C(N)=O | 16.2% (inactive) | –
COc1ccc([C@@H]2CNC(=O)C2)cc1OC1CCCC1 | -7.15% (inactive) | –
COc1cc2nc(N3CCCN(C)CC3)nc(NC3CCN(Cc4ccccc4)CC3)c2cc1OC | – | 26.9 µM (active)
CN[C@H]1[C@@H](O)[C@@H]2O[C@@H]3O[C@H](C)CC(=O)[C@]3(O)O[C@@H]2[C@@H](NC)[C@H]1O | -9.55% (inactive) | –
Cc1ccc2nc(-c3ccncc3)c(Nc3ccccc3C)n2c1 | 19.8% (inactive) | –

From PubChem BioAssay AID1508621 (National Center for Advancing Translational Sciences (NCATS), 2021)
